According to PubChem BioAssay (NCI):
The panel holds about 79,000 compounds, 15% with a hit somewhere; the sample as a whole holds those more often. Activity calls are given as the source filed them. Rule as the data show it: active = growth inhibition above about 70%; inactive = the rest.

Assays:
[1] = NCI Yeast Anticancer Drug Screen. Data for the rad50 strain (AID 155);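 also: 0% = growth of vehicle-only cultures of the same strain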; settings: S. cerevisiae rad50 strain growth inhibition; at 50.0 µM; hits give high values
Outline: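 Genetically altered yeast (DNA repair pathway); compound treatment; growth inhibition vs vehicle ctrl.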

[2] = NCI Yeast Anticancer Drug Screen. Data for the mec2-1 strain (AID 157); settings: S. cerevisiae mec2-1 strain, at 50.0 µM, hits give high values
Outline: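 Compounds were applied to mec2-1 yeast cells. Their growth was then compared with that of vehicle-treated cultures to give growth inhibition.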

[3] = NCI Yeast Anticancer Drug Screen. Data for the sgs1 mgt1 strain (AID 161);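 also: 0% = growth of cultures given vehicle only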; settings: S. cerevisiae sgs1 mgt1 strain, at 50.0 µM, hits give high values
Outline: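 This yeast growth screen uses a strain with defined DNA-repair lesions; compound-treated growth is compared with vehicle-treated growth.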

[4] = NCI Yeast Anticancer Drug Screen. Data for the cln2 rad14 strain (AID 165);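 also: 0% = growth equal to vehicle treated cultures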; settings: S. cerevisiae cln2 rad14 strain, at 50.0 µM, hits give high values
Outline: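 Strain: cln2 rad14 yeast, altered in cell cycle control and DNA damage repair. Read-out: growth inhibition vs vehicle.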

[5] = NCI Yeast Anticancer Drug Screen. Data for the bub3 strain (AID 167); settings: S. cerevisiae bub3 mutant strain, at 50.0 µM, hits give high values
Outline: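 Yeast carrying a defined mutation is treated with each compound, and growth is compared with that of vehicle-exposed cells to give inhibition.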

[6] = NCI Yeast Anticancer Drug Screen. Data for the mlh1 rad18 strain (AID 175); settings: S. cerevisiae mlh1 rad18 strain growth inhibition; at 50.0 µM; hits give high values
Outline: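 A repair-deficient yeast strain is exposed to test compound, and growth is scored relative to vehicle-treated controls.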

Measured: growth inhibition

Nc1ccc2c(c1)C1C(C3C2C2(Cl)C(Cl)=C(Cl)C3(Cl)C2(Cl)Cl)C2(Cl)C(Cl)=C(Cl)C1(Cl)C2(Cl)Cl (stereo not given)
inactive: [1] 33.6% | [2] 24.9% | [3] 21.9% | [4] 24.1% | [5] 50.1% | [6] 39.5%

CCC1([N+](=O)[O-])COC2(CCCCC2)OC1
inactive: [1] 6.95% | [2] 23.7% | [3] -11.4% | [4] -1.35% | [5] 13.6% | [6] -13.1%

O=c1/c(=C\c2ccccc2Cl)sc2n1CCN=2
inactive: [1] 22.2% | [2] 5.8% | [3] 4.9% | [4] 15.4% | [5] 11.3% | [6] 24.9%

CCCCC(CC)C(O)CC(C)=O (stereo not given)
inactive: [1] 39.1% | [2] 16.9% | [3] 25% | [4] -8.75% | [5] 14.2% | [6] 21.1%

CCC(S)(C(N)=O)c1ccccc1 (stereo not given)
inactive: [1] 3% | [2] -10.4% | [3] -7.55% | [4] -26.8% | [5] -4.8% | [6] -18.2%

CCN(CC)C(=O)CNC(=O)C(c1ccccc1)c1ccccc1
inactive: [1] 4.25% | [2] -6.2% | [3] 1.4% | [4] -9.7% | [5] 6.35% | [6] -8.05%

Cc1cc2nc(/C(C#N)=C/c3cc(Cl)cc(Cl)c3O)[nH]c2cc1C
inactive: [1] 16.2% | [2] 22.4% | [3] 33% | [4] 28.1% | [5] 19.4% | [6] -3.35%

COc1ccc2c(c1)C1(C)CCCC(C)(CN=C=O)C1CC2 (stereo not given)
inactive: [1] 3.55% | [2] 14.4% | [3] -4.75% | [4] 4.8% | [5] -11.9% | [6] -1.95%

CC(=O)OC1CC2CCCCC2CC1[N+](C)(C)C (stereo not given)
inactive: [1] 2.25% | [2] 7.3% | [3] 13.8% | [4] -1.15% | [5] 3.3% | [6] -35.8%

CC1(C)CCCOc2cccc(c2)OCCCC(C)(C)C1=O
inactive: [1] 14.5% | [2] -1.7% | [3] -9.05% | [4] 27.1% | [5] 28.8% | [6] 25.9%

O=C(Nc1ccccc1)c1nn(-c2cc(S(=O)(=O)O)c([N+](=O)[O-])cc2Cl)[n+](-c2cc(S(=O)(=O)[O-])c([N+](=O)[O-])cc2Cl)n1
inactive: [1] -4.45% | [2] -3.25% | [3] -25.1% | [4] -26.8% | [5] -23.6% | [6] 2.3%

CC(C)CC1CC(=O)NC1C(=O)O (stereo not given)
inactive: [1] -14.2% | [2] 0.35% | [3] -13.2% | [4] -26.1% | [5] -0.85% | [6] -28.9%

C=C1C(=O)OC2C1CC(OC(C)=O)/C(C)=C/CCC1(C)OC21 (stereo not given)
inactive: [1] -4.5% | [2] -35.3% | [3] 6% | [4] -6.25% | [5] -27.6% | [6] -68.2%

O=S(Cc1ccccc1)c1ccccc1Cn1cccc1 (stereo not given)
inactive: [1] -32.8% | [2] -39.6% | [3] -19.6% | [4] -18.6% | [5] 14.2% | [6] -9.5%

CCOCCOC(=O)C(C)OC(=O)/C(=C/C(=O)O)CCOCC (stereo not given)
inactive: [1] -1% | [2] -18.4% | [3] -9.75% | [4] -0.2% | [5] -1.6% | [6] 8.85%

CC(C)C(=O)CC(c1ccc(Cl)cc1)N1N=C(C(C)C)CC1c1ccc(Cl)cc1 (stereo not given)
inactive: [1] 8.05% | [2] 15.2% | [3] 6.95% | [4] -27.4% | [5] 40% | [6] 14.4%

NC(=O)C(CCCCNc1c(C(=O)O)cc([N+](=O)[O-])cc1[N+](=O)[O-])NC(=O)c1ccccc1 (stereo not given)
inactive: [1] 14.4% | [2] -6.05% | [3] -19.1% | [4] -7.95% | [5] -2% | [6] 28.8%

C(=C\c1ccc(-c2ccccc2)cn1)/c1ccccc1
inactive: [1] -8.5% | [2] -15.8% | [3] -3.45% | [4] -26.6% | [5] 24.8% | [6] -12%

CCOC(=O)c1ccccc1[N+](=O)[O-]
inactive: [1] 22.8% | [2] 23.4% | [3] 8.7% | [4] -11.7% | [5] 6.7% | [6] 18.2%

FC12CCC(c3ccccc3)(CC1)CC2
inactive: [1] 11.8% | [2] -8.55% | [3] -4% | [4] -30.1% | [5] -3.5% | [6] -7.4%

Cc1ccc(N=N/C(=N/NC(=O)c2ccccc2)c2ccc(N(CCC#N)CCC#N)cc2C)cc1
inactive: [1] 0.85% | [2] 3.3% | [3] -9.65% | [4] -16.3% | [5] -3.25% | [6] -40%

Cc1ccc(S(=O)(=O)OC(c2ccc(Cl)cc2Cl)C2OC(=O)c3ccccc32)cc1 (stereo not given)
inactive: [1] 23.3% | [2] -12.4% | [3] 16.9% | [4] 24.7% | [5] 15% | [6] 21.4%

CCCC(NC(=O)CN)C(=O)O (stereo not given)
inactive: [1] 14.8% | [2] 19.1% | [3] 2% | [4] -50% | [5] -29.4% | [6] 6.5%

Cc1[nH]c(=O)cc(C(=O)O)c1CN
inactive: [1] 7.15% | [2] -8.75% | [3] 3.7% | [4] -59.2% | [5] -7.25% | [6] -3.45%

CCOC(=O)C(Cl)(NC(=O)c1ccc(F)cc1)C(F)(F)F (stereo not given)
inactive: [1] -6.25% | [2] 6.7% | [3] -18.5% | [4] 7.3% | [5] -12.9% | [6] -18.1%

CNNC1=NS(=O)(=O)c2cc(C(=O)OC)c(Cl)cc2S1
inactive: [1] 8.75% | [2] -2.25% | [3] -9.9% | [4] 0.5% | [5] -6% | [6] 8.25%

CC(=O)NC1C(OCc2ccccc2)OC(CO)C(O)C1OCC(=O)N1CCCC1C(=O)NC(CCC(=O)NCCCCCNc1c2ccccc2nc2cccc([N+](=O)[O-])c12)C(N)=O (stereo not given)
inactive: [1] 42.9% | [2] 57.6% | [3] 47.6% | [5] 0.55%
active: [4] 78.2% | [6] 72.5%

COC(=O)c1cc(-c2cccc3ccccc23)[nH]c(=O)c1C#N
inactive: [1] 8.85% | [2] 0.35% | [3] 17.6% | [4] 18.7% | [5] -6.6% | [6] 21.9%

CSc1ccc(NC(=O)NNP(=S)(Oc2ccc(C(C)(C)C)cc2)Oc2ccc(C(C)(C)C)cc2)cc1
inactive: [1] -10.7% | [2] -18.1% | [3] 0.5% | [4] 13.8% | [5] -5.75% | [6] -6.2%

Cn1cccc1/C=N/N=C(/N)NO
inactive: [1] 22.9% | [2] -9.85% | [3] -13.7% | [4] -4.5% | [5] -18.5% | [6] -0.4%

COC(=O)C1=C(C)NC(C)=C(C(=O)OC)C1c1cccc(N=O)c1
active: [6] 78.2%
inactive: [1] 9.85% | [2] 6.5% | [3] 13.3% | [4] 4.4% | [5] 26.6%

CCCNc1ncnc2[nH]ncc12
inactive: [1] -44.1% | [2] -25.9% | [3] -39.9% | [4] -23% | [5] -42.2% | [6] -32%

O=c1c2cc([N+](=O)[O-])ccc2n2n1Cc1ccccc1CC2
inactive: [1] -12.8% | [2] -0.9% | [3] -6.5% | [4] 21.5% | [5] 18.5% | [6] -16.4%

NC(N)=N/N=C/c1c(Cl)nc2n1CCS2
inactive: [1] -7.35% | [2] -32.2% | [3] -9.5% | [4] 3.5% | [5] 22.4% | [6] -6.8%

OC(CC1CCCCN1)c1ccc2c(c1)oc1ccccc12 (stereo not given)
inactive: [2] 56.9% | [3] 62.2% | [4] 56.2%
active: [1] 71.7% | [5] 73.8% | [6] 75.6%

O=C(O)c1cnc(Cl)c(Br)c1
inactive: [1] -12.1% | [2] -3.35% | [3] 6.7% | [4] -17.9% | [5] -27.1% | [6] 2.5%

Cc1[nH]c2ccccc2c1C(CC(=O)O)c1ccccc1 (stereo not given)
inactive: [1] 13.6% | [2] -1.4% | [3] -12.8% | [4] -4.85% | [5] -4.55% | [6] -4.4%

CC1=C(CO)C(=O)O[C@@H]([C@@H](C)[C@H]2CC[C@H]3[C@@H]4C[C@@H](O)[C@@]5(O)CC=CC(=O)[C@]5(C)[C@H]4CC[C@]23C)C1
inactive: [1] -6.5% | [2] -7.15% | [3] -17.7% | [4] -9.55% | [5] -36.2% | [6] -77.1%

O=[N+]([O-])c1cccc(S(=O)(=O)SSS(=O)(=O)c2cccc([N+](=O)[O-])c2)c1
inactive: [1] 16.6% | [2] 18.1% | [3] 55.9% | [4] 20.8% | [5] 5.75% | [6] 28.2%

CC(=O)[CH-]C(=O)c1ccccc1.CC(=O)[CH-]C(=O)c1ccccc1.CC[C@H](CCC(C)[C@H]1CCC2[C@@H]3CC=C4C[C@@H]([O-])CC[C@]4(C)C3CC[C@@]21C)C(C)C.CC[C@H](CCC(C)[C@H]1CCC2[C@@H]3CC=C4C[C@@H]([O-])CC[C@]4(C)C3CC[C@@]21C)C(C)C.Cl.[Ti+4] (stereo not given in full)
inactive: [1] 19% | [2] 3.9% | [3] 23.2% | [4] -11.2% | [5] 27.1% | [6] 5.05%
